Results: PubChem BioAssay (NCATS)
Records with an inconclusive call do not appear. Calls of active or inactive are those of the source. Unless noted, the call rests on the fitted dose curve; in most records, active means well fitted curve in the direction sought with a large enough effect; inconclusive means small, poorly fitted or top-dose-only effect, or another doubt; inactive means no such curve, though single readings can be large; an effect the other way counts as inactive or inconclusive.

Legend:
[1] = biological target: Lysosomal acid glucosylceramidase (Homo sapiens) (UniProt P04062); assay: Glucocerebrosidase-p2 (AID 348; in the data active means potency below about 10 µM; further: potency means the concentration at half of the fitted maximal effect); conditions: purified GBA, blue fluorogenic substrate, 40 min
Outline: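 Normal human glucocerebrosidase (0.2 nM) with blue fluorogenic substrate (80 uM final) in citrate/phosphate pH 5.9 with 10mM sodium taurocholate, 0.01% tween-20; 40 min RT, NaOH/glycine stop; fluorescence Ex 365/Em 440; AC50 from a titration from 0.6 nM upwards.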

[2] = AP1 Signaling Pathway (AID 357; active means well fitted curve in either direction with a large enough effect, not every such curve was filed as active;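 further: ME-180 reporter cells stimulated with EGF at its EC50 level; on the % scale 0 is the no-effect control and ±100 the full control effect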); conditions: ME-180 AP-1-bla reporter, EGF-induced, beta-lactamase ratio, 5 h; at 7.69 µM (top of the series) unless noted
Outline: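 Cells are seeded overnight, exposed to compound titrations and an EC50 level of EGF for 5 hours at 37 °C, then loaded with CCF4 dye for 2.5 hours. Beta-lactamase activity under the AP-1 element is read as a blue/green ratio.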

[3] = biological target: Cytochrome P450 1A2 (Homo sapiens) (UniProt P05177); assay: p450-cyp1a2 (AID 410; calls by dose curve; further: potency means the concentration at half of the fitted maximal effect)
Outline: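 20nM CYP1A2, 100uM Luciferin-ME (=Km), 100mM KPO4; cpd 10 min RT; +NADPH regen, 60 min RT; stop/detect 20 min; luminescence. Normalized to furafylline 57 uM = full inhibition.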

[4] = NFAT Signaling Pathway (AID 444; active means well fitted curve in either direction with a large enough effect, not every such curve was filed as active;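 further: carbachol stimulus at about its EC50 of 1 µM final; on the % scale 0 is the no-effect control and ±100 the full control effect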); conditions: Jurkat NFAT-bla M1, carbachol, beta-lactamase ratio, 5 h; at 7.69 µM (top of the series) unless noted
Outline: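 Jurkat cells carrying an NFAT-driven β-lactamase reporter and co-transfected muscarinic M1 receptor were treated with compound plus carbachol (1 uM final, an EC50 level) for 5 h at 37 °C. CCF4 loading followed for 1 h at RT; 460/530 nm ratio gave %activity.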

[5] = Stat Signaling Pathway (AID 446; active means well fitted curve in either direction with a large enough effect, not every such curve was filed as active;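 further: ME-180 cervical cancer cells given 40 pM IL-6 alongside compound; SIE-controlled beta-lactamase reporter measured as 460/530 nm FRET emission ratio; on the % scale 0 is the no-effect control and ±100 the full control effect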); conditions: ME-180 SIE beta-lactamase reporter, IL-6 stimulated, 5 h; at 7.69 µM (top of the series) unless noted
Outline: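 Overnight-plated ME-180 cells bearing a STAT Inducible Element beta-lactamase reporter; 5 h co-exposure to compound and 40 pM IL-6; values normalized to 300 pM IL-6 and 125 nM JAK inhibitor controls.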

[6] = biological target: Glucocorticoid receptor (Homo sapiens) (UniProt P04150); assay: GR-GFP Redistribution (AID 450;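 active means compounds whose dose series gives a full or clear partial fitted curve of increased nuclear translocation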; further: potency means the concentration at half of the fitted maximal effect); conditions: U2OS GR-GFP nuclear translocation, laser cytometry, 2 h
[7] = biological target: Glucocorticoid receptor (Homo sapiens) (UniProt P04150); assay: GR-EFC Redistribution (AID 451; calls by dose curve; further: potency means the concentration at half of the fitted maximal effect); conditions: CHO-K1 GR-EFC translocation, beta-gal luminescence, 2 h
Outline: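 CHO-K1 cells stably expressing nuclear-localized β-gal enzyme acceptor and GR fused C-terminally to the enzyme donor fragment; ligand-driven nuclear translocation restores β-gal by complementation. Compounds titrated up to 46 uM final, 2 h at 37 °C; luminescence read.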

[8] = biological target: Mitogen-activated protein kinase 10 (Mus musculus) (UniProt Q61831); assay: JNK3 AlphaScreen Assay (AID 530; active means well fitted curve in either direction with a large enough effect, not every such curve was filed as active;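 further: kinase came from lysate of stimulated human HepG2 cells; signal reports phosphorylation of biotinylated GST-cJun 1-79 at Ser73 with 10 µM ATP; on the % scale 0 is the no-effect control and ±100 the full control effect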)
Outline: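 Biotinylated GST-cJun(1-79) served as substrate for JNK3 in HepG2 lysates stimulated with IL-1beta and TNF-alpha. ATP was 10 uM final, pH 7.6. Ser73 phosphorylation was quantified by AlphaScreen (680 nm excitation).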

[9] = biological target: Cytochrome P450 2C9 (Homo sapiens) (UniProt P11712); assay: qHTS Assay for Inhibitors and Substrates of Cytochrome P450 2C9 (AID 883); further: nearly all actives have a fitted effect of over 60% in size; further: potency means the concentration at half of the fitted maximal effect
Outline: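 CYP2C9 deoxyluciferin hydroxylation, 37C, 60 min with NADPH regeneration; 10nM enzyme, 100uM Luciferin-H (KM). Glo detection reagent stopped reaction; luminescence normalized to sulphaphenazole (57uM) full inhibition.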

[10] = biological target: Cytochrome P450 3A4 (Homo sapiens) (UniProt P08684); assay: qHTS Assay for Activators of Cytochrome P450 3A4 (AID 885); further: nearly all actives have a fitted effect of over 65% in size
Outline: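 Using 20nM recombinant human CYP3A4 in potassium phosphate (200mM), substrate Luciferin-PPXE at 25uM, luminescent luciferin detection followed a 60-min RT NADPH reaction; data scaled to 57 uM ketoconazole.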

[11] = qHTS Assay for Lipid Storage Modulators (AID 1519; calls by dose curve); conditions: Drosophila S3 cells, BODIPY lipid droplet/cell ratio, laser cytometry, cells loaded with oleic acid; for activity change, negative = inhibition: at 57.5 µM (top of the series)
Outline: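 Cells seeded at 5,000 per well were treated with compounds over a concentration series and loaded with oleic acid (400 uM, as added). Lipid droplet fluorescence (488 nm excitation, 500-530 nm channel) was read by laser-scanning cytometry and normalized to 20 uM Triacsin C.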

[12] = biological target: Dual specificity protein kinase CLK4 (Homo sapiens) (UniProt Q9HAZ1); assay: qHTS Assay for Inhibitors of CDC-like Kinase 4 (Kinase-Glo Assay) (AID 1770); further: nearly all actives have a fitted effect of over 65% in size; further: potency means the concentration at half of the fitted maximal effect
Outline: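 Clk4 25 nM, RS peptide 100 uM, ATP 1 uM, pH 7.5 Tris, 10 mM MgCl2, 2.5 mM DTT; 4.5 h RT; ATP depletion read by Kinase-Glo luminescence.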

[13] = biological target: Dual specificity protein kinase CLK4 (Homo sapiens) (UniProt Q9HAZ1); assay: qHTS Assay for Inhibitors of CDC-like Kinase 4 (ADP-FP Assay) (AID 1795);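 further: recombinant human CLK4 phosphorylating RS repeat peptide at 1 µM ATP; on the % scale 0 is the no-effect control and ±100 the full control effect; nearly all actives have a fitted effect of over 60% in size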
Outline: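 Kinase activity was followed as ADP output, converted from fluorescence polarization with a calibration curve. Reactions ran one hour at low ATP (1 uM) with RS peptide substrate.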

[14] = biological target: Ubiquitin carboxyl-terminal hydrolase 1 (Homo sapiens) (UniProt O94782); assay: Inhibitors of USP1/UAF1: Pilot qHTS (AID 504865);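 further: rhodamine fluorescence freed from ubiquitin-rhodamine substrate followed over time; top concentration of the series differs between compounds; on the % scale 0 is the no-effect control and ±100 the full control effect; nearly all actives have a fitted effect of over 35% in size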
Outline: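 Enzyme-free wells gave the negative control, while test wells held 1nM USP1/UAF1 preincubated with compound for 15 min at room temperature. Ub-Rho at 150nM final started the reaction, and fluorescence at 480/540 nm was recorded kinetically.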

[15] = Primary qHTS for small molecule stabilizers of the endoplasmic reticulum resident proteome: Secreted ER Calcium Modulated Protein (SERCaMP) assay (AID 1508630); further: on the % scale 0 is the no-effect control and ±100 the full control effect
Outline: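 The SH-SY5Y reporter protocol was run at 3 concentrations up to 38.3 uM (primary) or 11 concentrations (follow-up): 16 h compound, 100 nM thapsigargin for 4 h, then extracellular luciferase luminescence.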

[16] = biological target: 3',5'-cyclic-AMP phosphodiesterase 4B (Homo sapiens) (UniProt Q07343); assay: qHTS Assay for Inhibitors of PDE-IV (AID 607; active means well fitted activation curve with a large enough effect in the main read-out, with a control signal flat, not every such curve was filed as active; further: % of control where 0% means no effect)
Outline: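 Live HEK293 cells with a modified cyclic nucleotide-gated (CNG) channel report intracellular cAMP via membrane-potential dye fluorescence (ex 535/em 590 nm). Endogenous PDE-IV was targeted. Compounds were tested at up to 22.9 uM final; RO 20-1724 100 uM served as control.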

[17] = biological target: Dual specificity protein kinase CLK4 (Homo sapiens) (UniProt Q9HAZ1); assay: qHTS Assay for Inhibitors of CDC-like Kinase 4 (ADP-Glo Assay) (AID 1771); further: potency means the concentration at half of the fitted maximal effect; nearly all actives have a fitted effect of over 70% in size
Outline: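 25 nM Clk4, 100 uM RS peptide, 1 uM ATP (final); 2 mM MgCl2, 0.5 mM EGTA, 2.5 mM DTT, 0.01% Triton X-100; 1 hr RT. ADP-Glo readout: ATP depletion 45 min, conversion/luciferase 30 min, luminescence.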

[18] = qHTS Assay for Identification of Small Molecule Agonists for Hypoxia Response Element Signaling Pathway (AID 914; active means well fitted activation curve with a large enough effect in the signal ratio, with a control signal flat, not every such curve was filed as active; the % refers to the signal ratio; further: potency means the concentration at half of the fitted maximal effect); conditions: ME-180 (cervical carcinoma) HRE-bla reporter, beta-lactamase ratio, CoCl2, 17 h; activation: stronger effect = higher value
Outline: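 Compounds in a titration series were added to ME-180 reporter cells alongside an EC50 level of CoCl2. After 17 hours, beta-lactamase activity was read as the 460nm/530nm emission ratio of CCF4, giving AC50 values.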

[19] = biological target: Cytochrome P450 3A4 (Homo sapiens) (UniProt P08684); assay: qHTS Assay for Inhibitors and Substrates of Cytochrome P450 3A4 (AID 884); further: potency means the concentration at half of the fitted maximal effect; nearly all actives have a fitted effect of over 50% in size
Outline: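 Luminescent readout of luciferin produced by CYP3A4 (20 nM) dealkylation of Luciferin-PPXE, 25 uM (its KM). NADPH-driven reaction ran 60 min at RT after 10 min compound preincubation; data scaled to 57 uM ketoconazole as 100% inhibition.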

[20] = biological target: Cytochrome P450 2C19 (Homo sapiens) (UniProt P33261); assay: qHTS Assay for Inhibitors and Substrates of Cytochrome P450 2C19 (AID 899); further: potency means the concentration at half of the fitted maximal effect; nearly all actives have a fitted effect of over 60% in size
Outline: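 In 50mM KPO4, the reaction held 5nM enzyme and KM-level (10uM) Luciferin-H EGE; it ran 60 min at 37C after NADPH regeneration and a 10 min compound preincubation. Luminescence values were scaled to 57uM ketoconazole as complete inhibition.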

[21] = measured here: cell count channel max response
[22] = measured here: lipid channel max response

3',5'-cyclic-AMP phosphodiesterase 4B (Homo sapiens), sequence (Q07343 whole entry, looked up): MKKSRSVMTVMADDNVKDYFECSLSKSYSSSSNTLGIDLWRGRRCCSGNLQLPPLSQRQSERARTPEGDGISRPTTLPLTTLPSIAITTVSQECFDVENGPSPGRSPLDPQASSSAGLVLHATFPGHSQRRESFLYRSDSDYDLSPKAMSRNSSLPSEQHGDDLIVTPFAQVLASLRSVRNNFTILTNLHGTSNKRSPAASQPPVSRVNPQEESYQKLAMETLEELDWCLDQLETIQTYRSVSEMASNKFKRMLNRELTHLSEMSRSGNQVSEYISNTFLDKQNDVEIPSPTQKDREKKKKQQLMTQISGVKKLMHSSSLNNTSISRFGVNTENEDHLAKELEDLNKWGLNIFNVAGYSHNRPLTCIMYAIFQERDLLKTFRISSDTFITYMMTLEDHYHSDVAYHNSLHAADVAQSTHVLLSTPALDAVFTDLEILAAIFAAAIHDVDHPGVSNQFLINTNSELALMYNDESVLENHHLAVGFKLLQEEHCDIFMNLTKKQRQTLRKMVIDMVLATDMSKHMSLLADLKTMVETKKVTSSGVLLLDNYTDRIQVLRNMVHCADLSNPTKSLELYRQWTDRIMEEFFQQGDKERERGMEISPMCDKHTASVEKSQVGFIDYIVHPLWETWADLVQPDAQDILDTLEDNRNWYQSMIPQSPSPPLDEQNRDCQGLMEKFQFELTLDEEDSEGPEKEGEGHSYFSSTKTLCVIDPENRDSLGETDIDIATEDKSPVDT
Lysosomal acid glucosylceramidase (Homo sapiens), sequence (P04062 whole entry, looked up): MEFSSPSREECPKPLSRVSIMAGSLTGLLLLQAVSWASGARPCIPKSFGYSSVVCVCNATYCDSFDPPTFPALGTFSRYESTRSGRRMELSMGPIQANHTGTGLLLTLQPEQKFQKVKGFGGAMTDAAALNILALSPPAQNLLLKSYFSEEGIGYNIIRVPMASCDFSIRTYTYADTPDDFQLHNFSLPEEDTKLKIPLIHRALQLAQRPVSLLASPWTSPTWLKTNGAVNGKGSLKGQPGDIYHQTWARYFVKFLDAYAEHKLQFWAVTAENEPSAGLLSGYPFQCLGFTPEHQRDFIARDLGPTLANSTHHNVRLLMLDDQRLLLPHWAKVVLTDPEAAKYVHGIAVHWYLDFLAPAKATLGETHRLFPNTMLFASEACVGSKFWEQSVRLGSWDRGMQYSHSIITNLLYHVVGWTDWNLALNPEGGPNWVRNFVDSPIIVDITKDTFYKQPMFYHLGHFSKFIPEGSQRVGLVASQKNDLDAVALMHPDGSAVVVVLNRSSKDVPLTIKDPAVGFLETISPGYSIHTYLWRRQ
Cytochrome P450 1A2 (Homo sapiens), sequence (P05177 whole entry, looked up): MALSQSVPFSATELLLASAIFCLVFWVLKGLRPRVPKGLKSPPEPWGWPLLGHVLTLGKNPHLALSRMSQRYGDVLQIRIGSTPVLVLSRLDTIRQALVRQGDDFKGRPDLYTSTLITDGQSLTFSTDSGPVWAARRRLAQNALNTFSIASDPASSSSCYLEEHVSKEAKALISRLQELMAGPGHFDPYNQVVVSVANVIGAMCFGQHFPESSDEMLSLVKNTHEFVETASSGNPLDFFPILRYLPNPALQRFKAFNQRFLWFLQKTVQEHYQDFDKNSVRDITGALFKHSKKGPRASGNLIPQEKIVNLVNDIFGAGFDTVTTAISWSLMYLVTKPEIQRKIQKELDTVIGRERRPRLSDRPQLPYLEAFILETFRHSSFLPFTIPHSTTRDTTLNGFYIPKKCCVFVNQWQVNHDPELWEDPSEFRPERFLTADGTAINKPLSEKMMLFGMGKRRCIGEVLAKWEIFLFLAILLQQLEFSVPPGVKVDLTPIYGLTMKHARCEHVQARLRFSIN
Glucocorticoid receptor (Homo sapiens), sequence (P04150 whole entry, looked up, the tested form may be a part): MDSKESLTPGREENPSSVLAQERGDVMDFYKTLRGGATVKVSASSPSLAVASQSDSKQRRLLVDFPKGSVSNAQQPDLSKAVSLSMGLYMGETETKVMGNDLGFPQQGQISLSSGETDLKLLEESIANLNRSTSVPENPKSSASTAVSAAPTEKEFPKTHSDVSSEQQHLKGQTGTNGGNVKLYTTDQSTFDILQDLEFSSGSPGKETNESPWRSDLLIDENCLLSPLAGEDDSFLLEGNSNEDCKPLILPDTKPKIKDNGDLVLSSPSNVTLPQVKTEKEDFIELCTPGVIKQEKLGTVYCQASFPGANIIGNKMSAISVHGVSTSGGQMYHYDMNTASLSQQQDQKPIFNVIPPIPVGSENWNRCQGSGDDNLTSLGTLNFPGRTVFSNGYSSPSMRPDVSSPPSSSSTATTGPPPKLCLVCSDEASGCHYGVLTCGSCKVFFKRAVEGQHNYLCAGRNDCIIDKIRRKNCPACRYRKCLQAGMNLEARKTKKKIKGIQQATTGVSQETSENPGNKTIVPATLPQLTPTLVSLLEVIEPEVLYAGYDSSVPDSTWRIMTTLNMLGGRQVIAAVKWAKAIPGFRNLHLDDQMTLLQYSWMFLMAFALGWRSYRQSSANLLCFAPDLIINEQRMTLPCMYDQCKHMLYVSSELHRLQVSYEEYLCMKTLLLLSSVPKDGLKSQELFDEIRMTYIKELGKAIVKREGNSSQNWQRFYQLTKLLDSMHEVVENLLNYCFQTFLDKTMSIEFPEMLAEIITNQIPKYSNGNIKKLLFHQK
Cytochrome P450 3A4 (Homo sapiens), sequence (P08684 whole entry, looked up): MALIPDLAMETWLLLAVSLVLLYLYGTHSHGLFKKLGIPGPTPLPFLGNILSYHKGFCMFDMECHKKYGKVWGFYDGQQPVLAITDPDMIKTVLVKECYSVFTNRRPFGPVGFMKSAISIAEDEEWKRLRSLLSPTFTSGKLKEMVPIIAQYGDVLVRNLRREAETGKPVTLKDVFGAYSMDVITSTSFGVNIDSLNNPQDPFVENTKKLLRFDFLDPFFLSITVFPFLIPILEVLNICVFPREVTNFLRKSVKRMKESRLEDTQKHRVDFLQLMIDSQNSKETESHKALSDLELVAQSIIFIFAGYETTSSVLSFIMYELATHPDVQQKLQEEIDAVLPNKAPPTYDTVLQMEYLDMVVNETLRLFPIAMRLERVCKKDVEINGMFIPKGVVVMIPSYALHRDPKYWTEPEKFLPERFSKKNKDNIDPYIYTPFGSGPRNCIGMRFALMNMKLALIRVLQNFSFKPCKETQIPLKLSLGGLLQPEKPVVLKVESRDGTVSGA
Ubiquitin carboxyl-terminal hydrolase 1 (Homo sapiens), sequence (O94782 whole entry, looked up): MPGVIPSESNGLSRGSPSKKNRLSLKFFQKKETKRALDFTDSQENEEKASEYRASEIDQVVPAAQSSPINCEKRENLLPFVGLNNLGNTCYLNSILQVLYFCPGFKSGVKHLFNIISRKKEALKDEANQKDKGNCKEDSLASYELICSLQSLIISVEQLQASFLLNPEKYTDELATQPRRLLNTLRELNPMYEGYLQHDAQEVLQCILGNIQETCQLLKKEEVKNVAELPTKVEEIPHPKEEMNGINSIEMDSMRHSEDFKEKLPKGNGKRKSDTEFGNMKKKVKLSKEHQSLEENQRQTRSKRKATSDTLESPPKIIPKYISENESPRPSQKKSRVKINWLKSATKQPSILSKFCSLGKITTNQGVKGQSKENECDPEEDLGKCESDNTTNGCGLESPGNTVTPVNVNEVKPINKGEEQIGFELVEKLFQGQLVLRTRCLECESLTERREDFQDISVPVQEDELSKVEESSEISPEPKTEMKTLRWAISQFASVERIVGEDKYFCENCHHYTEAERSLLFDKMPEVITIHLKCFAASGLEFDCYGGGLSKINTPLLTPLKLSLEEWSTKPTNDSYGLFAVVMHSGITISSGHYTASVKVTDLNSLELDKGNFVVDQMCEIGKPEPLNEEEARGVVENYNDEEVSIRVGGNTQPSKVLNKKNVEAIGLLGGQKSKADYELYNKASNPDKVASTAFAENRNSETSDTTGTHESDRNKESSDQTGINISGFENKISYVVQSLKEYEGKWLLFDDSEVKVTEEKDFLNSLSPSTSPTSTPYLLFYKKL
Dual specificity protein kinase CLK4 (Homo sapiens), sequence (Q9HAZ1 whole entry, looked up): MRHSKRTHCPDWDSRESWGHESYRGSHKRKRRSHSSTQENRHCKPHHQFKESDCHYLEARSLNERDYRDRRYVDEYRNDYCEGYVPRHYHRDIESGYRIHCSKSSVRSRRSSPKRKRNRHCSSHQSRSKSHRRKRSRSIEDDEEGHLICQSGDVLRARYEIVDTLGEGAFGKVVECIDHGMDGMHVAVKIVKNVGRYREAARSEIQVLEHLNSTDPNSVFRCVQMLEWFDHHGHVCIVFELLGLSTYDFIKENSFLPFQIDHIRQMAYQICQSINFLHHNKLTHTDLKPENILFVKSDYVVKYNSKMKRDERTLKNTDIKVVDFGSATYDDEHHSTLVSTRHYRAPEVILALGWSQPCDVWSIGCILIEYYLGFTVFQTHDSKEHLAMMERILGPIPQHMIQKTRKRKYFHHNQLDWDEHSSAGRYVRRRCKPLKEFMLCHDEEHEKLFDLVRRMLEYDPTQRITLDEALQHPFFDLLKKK
Cytochrome P450 2C9 (Homo sapiens), sequence (P11712 whole entry, looked up): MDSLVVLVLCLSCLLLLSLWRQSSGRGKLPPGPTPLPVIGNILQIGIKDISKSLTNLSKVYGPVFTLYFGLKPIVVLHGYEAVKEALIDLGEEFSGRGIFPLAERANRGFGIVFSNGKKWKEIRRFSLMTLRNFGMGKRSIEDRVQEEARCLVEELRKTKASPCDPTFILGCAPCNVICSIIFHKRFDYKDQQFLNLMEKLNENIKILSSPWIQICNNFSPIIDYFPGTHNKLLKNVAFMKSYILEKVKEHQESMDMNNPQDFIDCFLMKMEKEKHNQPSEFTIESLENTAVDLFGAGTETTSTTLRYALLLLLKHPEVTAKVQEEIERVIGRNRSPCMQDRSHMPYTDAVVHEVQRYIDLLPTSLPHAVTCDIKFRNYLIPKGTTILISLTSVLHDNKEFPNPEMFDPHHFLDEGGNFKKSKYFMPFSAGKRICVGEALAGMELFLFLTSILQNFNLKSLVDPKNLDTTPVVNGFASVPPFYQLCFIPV

CCNc1ncc2nc(-c3cn(C)c4ccccc34)c(=O)n(-c3ccccc3)c2n1
19.3%: max response [11, 21]
inactive: Potency [1] > 11.4 µM | activity change, negative = inhibition [2] 2.53% | activity change, negative = inhibition [4] 3.22% | activity, negative = inhibition [5] -9.31% | Potency [6] > 9.22 µM | Potency [7] > 46 µM | outcome [8] | Potency [9] | Potency [10] | activity change, negative = inhibition [11] -0.273% | Potency [13] | Potency [14] | Potency [15]
17.5%: max response [11, 22]
active: Potency [3] 15.8 µM | Potency [12] 20 µM

FC(F)(F)c1ccccc1-c1cc(NCCN2CCOCC2)ncn1
25.8%: max response [11, 21]
active: Potency [3] 12.6 µM
inactive: Potency [1] > 11.4 µM | activity change, negative = inhibition [2] 10.7% | activity change, negative = inhibition [4] 27.7% | activity, negative = inhibition [5] 14.2% | Potency [7] > 46 µM | outcome [8] | Potency [16] | activity change, negative = inhibition [11] 5.67% | Potency [12] | Potency [13] | Potency [14] | Potency [15]
30.8%: max response [11, 22]

COc1cccc(Nc2ncc3ncc(=O)n(CCc4ccccc4)c3n2)c1
active: Potency [12] 0.1 µM | Potency [17] 0.282 µM
-19.1%: max response [11, 22]
inactive: Potency [1] > 11.4 µM | activity change, negative = inhibition [4] 4.6% | activity, negative = inhibition [5] -3.68% | Potency [6] > 9.22 µM | Potency [7] > 46 µM | outcome [8] | activity change, negative = inhibition [11] -5.96% | Potency [14] | Potency [15]
-10.9%: max response [11, 21]

Cc1cnc(CNc2ncnc3ccc(-c4c(C)noc4C)cc23)cn1
7.19%: max response [11, 22]
8.76%: max response [11, 21]
inactive: Potency [1] > 11.4 µM | activity change, negative = inhibition [2] 12.8% | Potency [6] > 46 µM | Potency [7] > 46 µM | Potency [16] | activity change, negative = inhibition [11] 0.208% | Potency [14] | Potency [15]
active: Potency [18] 3.98 µM | Potency [12] 2.51 µM | Potency [17] 2.82 µM

COc1ccc(CNc2ncnc3ccc(-c4cccc(NS(C)(=O)=O)c4)cc23)c(OC)c1
-8.13%: max response [11, 21]
active: Potency [3] 7.94 µM | Potency [9] 0.501 µM | Potency [19] 2 µM | Potency [20] 2.51 µM | Potency [12] 11.2 µM | Potency [17] 25.1 µM
-11.3%: max response [11, 22]
inactive: Potency [1] > 11.4 µM | activity, negative = inhibition [5] -11.9% | Potency [6] > 46 µM | Potency [7] > 46 µM | outcome [8] | Potency [10] | activity change, negative = inhibition [11] -4.77% | Potency [14] | Potency [15]

Cc1nc2cnc(Oc3ccccc3)nc2n(C)c1=O
inactive: Potency [1] > 11.4 µM | activity change, negative = inhibition [2] -8.04% | activity change, negative = inhibition [4] -5.98% | activity, negative = inhibition [5] -10.2% | Potency [6] > 9.22 µM | Potency [7] > 46 µM | outcome [8] | Potency [16] | activity change, negative = inhibition [11] 6.1% | Potency [12] | Potency [13] | Potency [14] | Potency [15]
19.9%: max response [11, 22]
active: Potency [3] 12.6 µM
14.9%: max response [11, 21]
